# Experimental data reported in PubChem BioAssay (EPA / NIEHS).
# Records with an inconclusive call do not appear. Active and inactive are the calls of the source. How the source made its calls: active means hit-call score of the fitted dose curve at least 0.9, where 1 is the maximum; inconclusive means response in the unintended direction; inactive means score below 0.9.
# Experiment: ACEA_ER_AUC_viability: ACEA Biosciences xCELLigence Real-Time Cell Analysis on Estrogen Receptor Agonism for Viability (AID 2283782);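 further: continuous compound exposure with impedance area under curve over 80 h; hit means loss of impedance signal meaning reduced cell growth or viability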
# Outline: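 T-47D human breast cells in phenol red-free RPMI1640 with 10% charcoal-stripped FBS were dosed with an 8-point 1:4 dilution series from 100 uM top final concentration, in duplicate. Impedance-based growth was followed for 80 h; AUC analysed versus DMSO.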
SMILES,outcome,AC50
c1ccc2cnccc2c1,inactive,–
CC(C)(CO)COC(=O)C(C)(C)CO,inactive,–
Cc1cc(=O)[nH]c(=O)[nH]1,inactive,–
CCCCOCCOCCOC(C)=O,inactive,–
Clc1cccnc1,inactive,–
Oc1c(Cl)cc(Cl)c(Cl)c1Cl,–,90.9 µM (active)
[Cl][Eu]([Cl])[Cl],inactive,–
O=C(O)c1ccc2c(c1)C(=O)OC2=O,inactive,–
CC(=O)/C=C/C1C(C)=CCCC1(C)C (stereo not drawn),inactive,–
COCC(=O)O,inactive,–
CC(=O)OC1CCCCC1,–,40.3 µM (active)
CC1CC(=O)CC(C)(C)C1 (stereo not drawn),inactive,–
COC(=O)c1ccc(C(=O)OC)c(C(=O)OC)c1,–,69.6 µM (active)
Nc1ccc(O)c([N+](=O)[O-])c1,–,85.7 µM (active)
CC/C=C\C/C=C\C/C=C\CCCCCCCC(=O)OC,inactive,–
CCC(=O)C1CC(C(C)C)CC=C1C (stereo not drawn),inactive,–
CO[Si](CCCS)(OC)OC,inactive,–
CC(C)[N+](C)(CCOC(=O)C1c2ccccc2Oc2ccccc21)C(C)C,inactive,–
CCCCCCCCCCCCC,inactive,–

SMILES,outcome,AC50
CC1CCC(=O)C1=O (stereo not drawn),–,10.3 µM (active)
CCCCOC(=O)C(C)CC (stereo not drawn),inactive,–
CC(C)(CO)C(O)C(=O)NCCCO (stereo not drawn),inactive,–
CCNc1nc(NC(C)(C)C)nc(OC)n1,–,26.2 µM (active)
CC(C)C(=O)OCCc1ccccc1,inactive,–
O=C(C=Cc1ccccc1)OCCc1ccccc1,–,58 µM (active)
CC(=O)OCCc1ccccc1,inactive,–
CC(=O)CC(=O)Nc1ccccc1C,inactive,–
CC(=O)C(C)C,inactive,–
CCOC(=O)OC(=O)OCC,inactive,–
C=CC(=O)O[C@H]1C[C@@H]2CC[C@@]1(C)C2(C)C,inactive,–
Cn1cccc1,inactive,–
CCC(C)N (stereo not drawn),–,74.5 µM (active)
Nc1ccc(C(=O)OCCCOC(=O)c2ccc(N)cc2)cc1,inactive,–
Cc1noc(NS(=O)(=O)c2ccc(N)cc2)c1C,inactive,–
C=C(C)C(=O)OCCCCCCCCCCCC,inactive,–
Cc1c(Cl)cccc1Cl,inactive,–
CCOC(=O)C1=NOC(c2ccccc2)(c2ccccc2)C1,inactive,–
C=CCOC(=O)c1ccc(C(=O)OCC=C)c(C(=O)OCC=C)c1,inactive,–
